# Source: PubChem BioAssay
# PLK1 PBD block – blocks phosphopeptide binding to human PLK1 polo-box domain; Plk1 PBD binding of FITC phosphopeptide, fluorescence polarization; 360,000 compounds, 2.8% hits; Potency, µM, hits mostly inhibitors; also: series mostly up to about 57 µM; nearly all actives have a fitted effect of over 65% in size
# G9a inh – inhibitors of human histone lysine methyltransferase G9a; G9a H3K9 monomethylation, AlphaScreen, 2 h; Potency, µM (series often up to 102 µM), actives largely listed as inhibitors; 350,000 compounds, 8.8% hits; AID 504332; also: nearly all actives have a fitted effect of over 75% in size
#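 Quantitative HTS format: methyltransferase activity on a biotin-tagged H3K9 peptide is measured by AlphaScreen, using a rabbit anti-monomethyl-H3K9 antibody with streptavidin donor and anti-IgG acceptor beads. Final levels are 20 nM enzyme, 500 nM peptide, 20 uM SAM; 2 h RT.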
# HP1b chromo inh – inhibitors of HP1-beta chromodomain binding to methylated histone tails; P83916; AlphaScreen HP1-beta / biotin-H3K9me3 peptide binding; Potency, µM (top dose mostly 114 µM), actives largely listed as inhibitors; 390,000 compounds, 0.56% hits; AID 540317; also: nearly all actives have a fitted effect of over 70% in size
#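 Compound inhibition of the preformed complex between 50 nM HP1-beta and 50 nM biotinylated H3K9me3 peptide was read by AlphaScreen. Buffer was PBS pH 7.4 with 0.01% Tween-20. Incubations ran 30 min at room temperature, with 10 ug/mL donor/acceptor beads.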
# Sfp PPTase inh – Sfp phosphopantetheinyl transferase inhibition. Q9F4F7. Biochemical Sfp PPTase activity, qHTS. Potency, µM, usual class: inhibitors. 310,000 compounds, 3.5% hits;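 also: the enzyme is Sfp with the accession as filed and its product quenches rhodamine fluorescence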
#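 Fluorescence-quenching assay: 15 nM Sfp-PPTase preincubated 15 min at room temperature with compound, then 5 uM rhodamine-CoA and 12.5 uM BHQ-2-labelled YbbR peptide added. Fluorescence (ex 525/em 598 nm) read at start and after 30 min; difference gives rate.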
# JMJD2A Tudor – blocks the human JMJD2A Tudor domain. 390,000 compounds, 4.4% hits. AlphaScreen JMJD2A-Tudor / H3K4me3 peptide binding. Potency, µM (doses to about 114 µM), hits mostly inhibitors; also: nearly all actives have a fitted effect of over 50% in size
# Target sequence (O75164 whole entry, looked up, the tested form may be a part): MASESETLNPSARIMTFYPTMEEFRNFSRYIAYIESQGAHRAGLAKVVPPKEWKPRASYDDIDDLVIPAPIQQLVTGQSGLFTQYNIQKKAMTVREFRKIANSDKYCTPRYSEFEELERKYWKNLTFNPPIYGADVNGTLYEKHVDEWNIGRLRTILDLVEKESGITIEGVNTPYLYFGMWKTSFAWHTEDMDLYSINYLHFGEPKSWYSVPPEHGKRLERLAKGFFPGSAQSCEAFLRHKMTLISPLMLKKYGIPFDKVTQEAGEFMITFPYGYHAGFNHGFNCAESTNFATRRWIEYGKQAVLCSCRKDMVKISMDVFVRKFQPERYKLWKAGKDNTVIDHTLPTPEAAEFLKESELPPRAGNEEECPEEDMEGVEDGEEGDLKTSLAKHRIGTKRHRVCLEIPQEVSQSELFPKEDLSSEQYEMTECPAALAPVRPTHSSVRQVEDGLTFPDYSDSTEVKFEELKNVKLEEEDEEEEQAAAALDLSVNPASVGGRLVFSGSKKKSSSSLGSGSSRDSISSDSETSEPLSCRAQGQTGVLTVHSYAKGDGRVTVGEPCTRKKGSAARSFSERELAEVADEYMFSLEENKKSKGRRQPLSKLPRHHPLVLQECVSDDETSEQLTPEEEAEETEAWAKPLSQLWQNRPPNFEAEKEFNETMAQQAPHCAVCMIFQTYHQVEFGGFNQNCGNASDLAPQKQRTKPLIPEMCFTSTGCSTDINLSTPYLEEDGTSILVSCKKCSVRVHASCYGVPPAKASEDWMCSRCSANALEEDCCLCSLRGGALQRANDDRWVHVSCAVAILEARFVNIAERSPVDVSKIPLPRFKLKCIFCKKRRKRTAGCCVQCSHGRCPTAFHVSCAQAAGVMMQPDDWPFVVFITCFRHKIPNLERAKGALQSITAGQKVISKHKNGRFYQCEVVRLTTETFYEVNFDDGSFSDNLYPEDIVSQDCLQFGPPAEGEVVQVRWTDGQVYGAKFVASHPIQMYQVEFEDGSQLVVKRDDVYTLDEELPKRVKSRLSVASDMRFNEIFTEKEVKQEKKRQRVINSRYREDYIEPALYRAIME
# BAZ2B block – blocks human BAZ2B; AlphaScreen BAZ2B-H3K14Ac peptide displacement; Potency, µM (top dose mostly 114 µM), most hits filed as inhibitors; 360,000 compounds, 4.4% hits; Q9UIF8; also: nearly all actives have a fitted effect of over 60% in size
#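 In this displacement format the biotinylated H3(5-23) peptide acetylated at Lys14 serves as ligand at 50 nM, with BAZ2B at 50 nM in PBS pH 7.4 containing 0.01% Tween-20. Donor and acceptor beads are 10 ug/mL final.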
# Hits are given with their value; i = inactive; ? = inconclusive; nt = no result given; ! = not confirmed by another sample; [ ] = dose if it differs, or a comment. Shown are actives, neighbours in structure and some others; about 12% of the full set was active somewhere. Calls follow the shape of the dose curve; as a rule, active = well fitted curve in the direction sought with a large enough effect; inconclusive = small, poorly fitted or top-dose-only effect, or another doubt; inactive = no such curve, though single readings can be large; an effect the other way counts as inactive or inconclusive.
SMILES,PLK1 PBD block,G9a inh,HP1b chromo inh,Sfp PPTase inh,JMJD2A Tudor,BAZ2B block
COc1ccc(C2CC2/C(=N/O)c2ccccc2)cc1 (stereo unspecified),13µM,i,?,i,14µM,i
COC(=O)C1=C(C)N(CCc2ccccc2)C(=O)/C1=C\c1ccco1,i,32µM,i,50µM,40µM,35µM
CCNC(=S)NS(=O)(=O)c1ccc(CC)cc1,i,28.2µM,i,i,25.1µM,i
Nc1nc2c(c(=O)[nH]1)N(C=O)C(CNc1ccc(C(=O)NC(CCC(=O)O)C(=O)O)cc1)CN2 (stereo unspecified),nt,i[2.33 µM],nt,i,nt,nt
Cc1ccc(N(CC(=O)Nc2ccc(C)c(Cl)c2)S(=O)(=O)c2cccs2)cc1,nt,i,i,nt,i,nt
CC1(C(=O)NCc2ccc3c(c2)OCO3)CCN1C(=O)C1(c2ccc(Cl)cc2)CC1 (stereo unspecified),i,nt,nt,nt,nt,nt
N#CC(C#N)=C(Nc1ccccc1)c1ccccc1,i,i,i,i,i,i
Cc1c(Cl)ccc2sc(N3CCN(C(=O)CCS(=O)(=O)c4ccc(F)cc4)CC3)nc12,nt,i,i,nt,i,i
C(=C1/CCCC2=C1Nc1ncnn1C2c1ccccc1)/c1ccccc1 (stereo unspecified),nt,45µM,nt,50µM,nt,i
COC(=O)C1=C(C(=O)OC)[C@@H]2N(C)c3ccc(OC)cc3[C@@]23C[C@@H](C(=O)OC)N(S(=O)(=O)c2ccc(C)cc2)C3=N1,nt,nt,nt,i,nt,nt
CCCCn1c(N)c(N(CC(C)C)C(=O)c2cc(C)oc2C)c(=O)[nH]c1=O,i,?,i,i,i,i
COc1cccc(CNC(=O)CCNS(=O)(=O)c2ccc(Br)s2)c1,26.7µM,i,i,i,?,i
Cc1ccc(N=Nc2ccc(N)cc2C)c(S(N)(=O)=O)c1,?,20µM,?,?,8.9µM,50µM
COc1ccccc1NC(=O)C1=C(C)Nc2nc(SCc3cccc(F)c3)nn2C1c1ccc(C(=O)O)cc1 (stereo unspecified),nt,i[12.7 µM],i,nt,i,50µM
O=C(CSc1nc2ccsc2c(=O)n1-c1ccc(Br)cc1)NCc1ccc(Cl)cc1,nt,?,i,nt,i,i
CCN1CCN(c2nc(NCCO)c3ccccc3n2)CC1,i,40µM,i,i,i,i
COc1ccc(-c2c3c(nc4sc(C(=O)Nc5cc(C)on5)c(N)c24)CCC3)cc1,i,i[12.7 µM],i,i,i,i
COc1ccc(C2=NN(C(=O)c3cccs3)C(c3ccc(OC)cc3)C2)cc1 (stereo unspecified),i,i,i,?,i,i
O=C(CNS(=O)(=O)c1ccccc1)N1CCc2ccccc2C1,i,nt,i,i,i,i
Cc1ccc(S(=O)(=O)N(C)CC(=O)NNC(=O)CCS(=O)(=O)c2ccccc2)cc1,i,nt,i,nt,i,nt
CCOc1ccc2nc(SCC(=O)Nc3ccc4[nH]c(=O)[nH]c4c3)[nH]c2c1,i,39.8µM,i,nt,i,?
CCN1/C(=C2\SC(=S)N(Cc3ccccc3)C2=O)Sc2ccccc21,i,i,i,i,i,i
Cn1c(=O)[nH]c(=O)c2c1nc(N1CCN(c3cccc(Cl)c3)CC1)n2CCCc1ccccc1,nt,18µM,nt,i,nt,i
Cc1ccc2c(=O)[nH]c(Cc3ccccc3C(=O)O)nc2c1,i,i[12.7 µM],i,i,i,i
C#C[C@]1(O)CC[C@H]2[C@H]3[C@H](CC[C@@]21C)C1=C(CC(=O)CC1)C[C@@H]3C,nt,i[12.7 µM],nt,i,nt,nt
SMILES,PLK1 PBD block,G9a inh,HP1b chromo inh,Sfp PPTase inh,JMJD2A Tudor,BAZ2B block
Cc1cccc2sc(N(CCN(C)C)C(=O)C3CCN(S(=O)(=O)c4cccs4)CC3)nc12,i,31.6µM,?,nt,56.2µM,50.1µM
COc1ccc(-n2ncc(C(=O)Nc3cccc(C(F)(F)F)c3)c2C2CCN(C(=O)OC(C)(C)C)CC2)cc1,nt,?,i,nt,i,i
Cn1c(=O)c2c(nc(NN=C3CCCCC3)n2C)n(C)c1=O,i,50µM,?,i,i,nt
O=C(Nc1ccc(Br)cc1)c1ccc2ncsc2c1,i,44.7µM,i,?,i,i
COc1ccc(N2CCN(C(C)C(=O)N3CC(C)OC(C)C3)CC2)cc1 (stereo unspecified),i,44.7µM,?,?,0.891µM,56.2µM
Cc1oc(-c2ccccc2F)nc1CSCC(=O)NC1CC1,27µM,i,i,i,?,i
Cc1oc(-c2ccc(Cl)cc2)cc1-c1nn2c(-c3ccoc3C)nnc2s1,?,?,i,10µM,?,i
CCC1(c2ccc(Cl)cc2)NC(=S)N(c2ccccc2)N1 (stereo unspecified),?,13µM,i,56µM,i,i
OC(COCC1COc2ccccc2O1)CN1CCc2ccccc2C1 (stereo unspecified),i,i,i,i,i,i
Cc1ccnc2c1ccc1c(C)ccnc12,i,?,i,nt,7.1µM,4.5µM
O=C(O)c1sccc1S(=O)(=O)Nc1ccc(Cl)cc1,nt,nt,nt,i,nt,nt
S=c1nc[nH]c2c1[nH]c1ccc(Cl)cc12,?,1.4µM,i,i,4.5µM,i
CC(C)NC(=O)N1CC[C@@]2(CCCN(C(=O)Oc3ccccc3)C2)C1,nt,i[12.7 µM],nt,i,nt,nt
Cc1ccc(N2CCN(C3=NC(=O)/C(=C\c4cn[nH]c4-c4ccccc4)S3)CC2)cc1,i,i,i,i,50µM,i
O=C(Nc1ccccc1Cl)c1ccccc1Oc1ccc(C(F)(F)F)cc1[N+](=O)[O-],i,i[0.501 µM],?,i,50.1µM,?
Cc1ccc(C)c(-n2c(SCC(=O)N3CCCC3)nnc2-c2ccccn2)c1,i,i,i,i,?,32µM
COc1ccc(C(CCNCc2ccc(OC(C)C)cc2)C(C)C)cc1 (stereo unspecified),i,i,i,i,i,i
O=C(Nc1ccccc1)c1ccc(-c2ccccc2Cl)o1,i,50µM,i,i,i,i
COc1c(Cl)cc(Cl)cc1C(=O)Nc1cccc(-c2nc3ccccc3o2)c1C,nt,i,i,nt,i,i
O=C(Nc1ccc(Br)cc1)Nc1nc2c(s1)CCCCCC2,nt,i,i,nt,i,i
N#CC(=C=[N-])c1nc2ccccc2nc1-[n+]1ccccc1,27µM!,?,i,i,i,i
Cc1cccc(NC(=O)c2ccc(NCCO)c([N+](=O)[O-])c2)n1,i,i,i,i,i,89µM
CC1CCN(S(=O)(=O)c2ccc3nc(Nc4cccc(F)c4)ccc3c2)CC1,nt,i,i,nt,i,i
COc1ccc(-c2cc(-c3ccc(OC)cc3)nc(-c3ccc4c(c3)NC(=O)CO4)c2)cc1,i,i[2.33 µM],i,?,i,i
COc1cc(OC)c(NC(=O)CN(C)S(=O)(=O)c2ccc(-c3ccc(=O)[nH]n3)s2)cc1Cl,i,nt,i,i,i,i
O=C(CN1C2=NCCCN2c2ccccc21)c1cccc(Br)c1,24µM,?,?,i,?,i
O=C(O)c1ccc(Cn2cnc3scc(-c4ccccc4)c3c2=O)cc1,i,i,i,i,i,i
Cc1cccc(N2CCN(C(=O)c3ccc4c(c3)N(Cc3ccccc3)C(=O)c3ccccc3S4(=O)=O)CC2C)c1 (stereo unspecified),nt,i,i,nt,i,?
CN1CCN(NC(=O)c2cn(-c3ccccc3)nc2-c2ccc(OC(F)F)cc2)CC1,i,79.4µM,i,i,i,i
